For some of these results: Entries with a potency or affinity are not part of this list.
What was measured:
Design in all cases: scale not given: direction of the effect not stated beside the values
[1] = target: Protein translocase subunit SecA (Escherichia coli (strain K12)) (UniProt P10408); experiment: Assay to Identify E. coli SecA ATPase Inhibitors; assay type: functional; settings: 30 µM
[2] = target: T1, Ubiquitin-activating enzyme e1, putative (Leishmania donovani (strain BPK282A1)) (UniProt E9BSI1); experiment: Leishmania donovani Ubiquitin Activating Enzyme (LdE1); assay type: functional; settings: 30 µM
T1 sequence (whole entry): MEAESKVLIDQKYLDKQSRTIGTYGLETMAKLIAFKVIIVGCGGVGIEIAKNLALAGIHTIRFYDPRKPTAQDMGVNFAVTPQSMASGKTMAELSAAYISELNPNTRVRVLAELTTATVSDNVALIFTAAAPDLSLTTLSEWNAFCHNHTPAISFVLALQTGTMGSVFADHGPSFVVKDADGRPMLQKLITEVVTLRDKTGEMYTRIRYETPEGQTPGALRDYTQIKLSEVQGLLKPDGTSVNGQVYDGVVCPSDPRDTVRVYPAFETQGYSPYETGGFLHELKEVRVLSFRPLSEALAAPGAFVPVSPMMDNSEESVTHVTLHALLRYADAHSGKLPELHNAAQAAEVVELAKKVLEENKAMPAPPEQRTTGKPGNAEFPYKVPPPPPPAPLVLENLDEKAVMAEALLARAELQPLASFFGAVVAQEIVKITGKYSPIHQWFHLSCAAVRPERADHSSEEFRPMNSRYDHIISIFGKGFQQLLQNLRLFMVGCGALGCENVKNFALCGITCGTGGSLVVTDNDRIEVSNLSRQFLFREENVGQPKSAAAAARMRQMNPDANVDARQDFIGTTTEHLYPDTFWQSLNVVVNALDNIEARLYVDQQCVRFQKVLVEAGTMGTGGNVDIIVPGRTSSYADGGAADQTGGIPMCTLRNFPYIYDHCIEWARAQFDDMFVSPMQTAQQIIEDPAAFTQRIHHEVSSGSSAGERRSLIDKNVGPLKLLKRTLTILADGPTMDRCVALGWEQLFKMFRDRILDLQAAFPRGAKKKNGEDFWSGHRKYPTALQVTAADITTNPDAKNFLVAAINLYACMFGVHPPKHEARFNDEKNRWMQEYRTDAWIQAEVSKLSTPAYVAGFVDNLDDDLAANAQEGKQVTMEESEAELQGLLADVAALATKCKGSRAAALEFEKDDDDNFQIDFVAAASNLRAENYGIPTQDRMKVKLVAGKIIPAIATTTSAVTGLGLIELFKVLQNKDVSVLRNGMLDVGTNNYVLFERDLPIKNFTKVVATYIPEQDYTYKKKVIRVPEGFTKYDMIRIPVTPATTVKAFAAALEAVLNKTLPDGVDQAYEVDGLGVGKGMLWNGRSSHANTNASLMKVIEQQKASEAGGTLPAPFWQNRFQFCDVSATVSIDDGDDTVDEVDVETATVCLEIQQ

[3] = target: AMP-activated protein kinase, AMPK (Homo sapiens) (UniProt P54646+O43741+P54619+Q9UGJ0+Q9Y478+Q13131+Q9UGI9); experiment: AMP-dependent Kinase enzyme assay. An in vitro enzyme assay that detects ADP turnover that is directly proportional to AMPK activity. This uses naive AMPK that is activated during the assay with MK-8722; assay type: functional; settings: 30 µM
[4] = target: Sialic acid-binding Ig-like lectin 9 (Homo sapiens) (UniProt Q9Y336); experiment: Hs-Siglec9 ALPHAscreen SOP 20170721; settings: 10 µM
Trypanosoma cruzi = experiment: Trypanosoma cruzi phosphomannomutase and mannose-1-phosphate guanylyltransferase assay; assay type: functional; settings: 10 µM
[5] = target: T2, Arginase-2, mitochondrial (Homo sapiens) (UniProt P78540); experiment: in vitro enzyme assay to detect the production of urea directly proportional to the activity of Arginase II; assay type: functional; settings: 33.3 µM; also: in the data most compounds retested in dose-response had high values
T2 sequence (whole entry): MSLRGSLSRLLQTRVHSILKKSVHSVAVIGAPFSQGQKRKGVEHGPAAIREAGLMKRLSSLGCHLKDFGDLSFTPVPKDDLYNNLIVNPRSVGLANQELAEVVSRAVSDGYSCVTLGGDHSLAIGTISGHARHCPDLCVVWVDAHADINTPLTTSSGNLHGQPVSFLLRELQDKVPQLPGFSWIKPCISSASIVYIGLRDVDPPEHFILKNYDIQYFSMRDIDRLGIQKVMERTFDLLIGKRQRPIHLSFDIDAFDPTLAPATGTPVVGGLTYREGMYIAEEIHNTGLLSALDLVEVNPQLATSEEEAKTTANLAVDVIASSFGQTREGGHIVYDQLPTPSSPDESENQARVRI

[6] = target: T3, Proteasome subunit beta (Trypanosoma cruzi) (UniProt O96673); experiment: Trypanosoma cruzi proteasome chymotrypsin-like activity (TcProtChymo) assay.; also: in the data most compounds retested in dose-response had high values; assay type: functional; settings: 9.37 µM
T3 sequence (whole entry): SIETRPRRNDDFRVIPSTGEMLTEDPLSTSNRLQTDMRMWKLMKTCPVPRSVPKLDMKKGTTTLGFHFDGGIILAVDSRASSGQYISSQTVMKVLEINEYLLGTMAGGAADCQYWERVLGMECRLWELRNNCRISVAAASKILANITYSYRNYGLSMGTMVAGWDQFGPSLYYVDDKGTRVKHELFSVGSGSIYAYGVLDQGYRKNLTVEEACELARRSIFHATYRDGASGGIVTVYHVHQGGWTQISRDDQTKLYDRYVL

Homo sapiens = organism: Homo sapiens; experiment: To identify inhibition of the IFN signalling (Jak-Stat) pathway via expression of an eGFP reporter gene under the control of an IFN-stimulated response element (ISRE) containing MxA promoter.; assay type: functional; settings: 30 µM
[7] = target: T4, Tyrosyl-tRNA synthetase, putative (Trypanosoma cruzi (strain CL Brener)) (UniProt Q4DSP6); experiment: Trypanosoma cruzi tyrosyl tRNA synthetase (TcYRS) _High Tyrosine SOP; assay type: functional; settings: 30 µM; also: in the data most compounds retested in dose-response had high values
T4 sequence (whole entry): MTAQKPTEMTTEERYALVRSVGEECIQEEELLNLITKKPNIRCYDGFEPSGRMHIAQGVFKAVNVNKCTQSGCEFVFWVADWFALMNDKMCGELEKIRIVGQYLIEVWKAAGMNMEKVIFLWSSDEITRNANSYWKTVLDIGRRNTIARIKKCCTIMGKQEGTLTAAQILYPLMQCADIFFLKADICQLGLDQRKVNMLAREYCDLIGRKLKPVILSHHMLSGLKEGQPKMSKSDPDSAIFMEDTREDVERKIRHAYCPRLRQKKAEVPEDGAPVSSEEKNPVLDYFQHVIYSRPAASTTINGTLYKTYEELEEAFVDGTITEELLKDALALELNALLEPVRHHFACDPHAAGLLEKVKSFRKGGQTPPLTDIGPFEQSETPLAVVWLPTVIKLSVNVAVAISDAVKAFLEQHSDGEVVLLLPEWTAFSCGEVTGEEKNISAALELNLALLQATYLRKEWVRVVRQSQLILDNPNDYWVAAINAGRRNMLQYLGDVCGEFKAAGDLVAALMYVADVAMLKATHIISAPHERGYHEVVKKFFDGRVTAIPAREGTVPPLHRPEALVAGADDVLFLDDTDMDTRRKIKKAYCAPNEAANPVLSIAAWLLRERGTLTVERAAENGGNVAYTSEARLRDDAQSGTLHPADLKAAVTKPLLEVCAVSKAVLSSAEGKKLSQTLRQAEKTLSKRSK

[8] = target: T4, Tyrosyl-tRNA synthetase, putative (Trypanosoma cruzi (strain CL Brener)); experiment: Trypanosoma cruzi tyrosyl tRNA synthetase (TcYRS) SOP; assay type: functional; settings: 30 µM
[9] = target: Chromo domain-containing protein 1 (Saccharomyces cerevisiae (strain ATCC 204508 / S288c) (Baker's yeast)) (UniProt P32657); experiment: ScCHD-1 Enzyme Inhibition Assay; assay type: functional; settings: 30 µM; also: in the data most compounds retested in dose-response had high values
Sequence of Chromo domain-containing protein 1 (Saccharomyces cerevisiae (strain ATCC 204508 / S288c) (Baker's yeast)) (P32657 whole entry, the tested form may be a part): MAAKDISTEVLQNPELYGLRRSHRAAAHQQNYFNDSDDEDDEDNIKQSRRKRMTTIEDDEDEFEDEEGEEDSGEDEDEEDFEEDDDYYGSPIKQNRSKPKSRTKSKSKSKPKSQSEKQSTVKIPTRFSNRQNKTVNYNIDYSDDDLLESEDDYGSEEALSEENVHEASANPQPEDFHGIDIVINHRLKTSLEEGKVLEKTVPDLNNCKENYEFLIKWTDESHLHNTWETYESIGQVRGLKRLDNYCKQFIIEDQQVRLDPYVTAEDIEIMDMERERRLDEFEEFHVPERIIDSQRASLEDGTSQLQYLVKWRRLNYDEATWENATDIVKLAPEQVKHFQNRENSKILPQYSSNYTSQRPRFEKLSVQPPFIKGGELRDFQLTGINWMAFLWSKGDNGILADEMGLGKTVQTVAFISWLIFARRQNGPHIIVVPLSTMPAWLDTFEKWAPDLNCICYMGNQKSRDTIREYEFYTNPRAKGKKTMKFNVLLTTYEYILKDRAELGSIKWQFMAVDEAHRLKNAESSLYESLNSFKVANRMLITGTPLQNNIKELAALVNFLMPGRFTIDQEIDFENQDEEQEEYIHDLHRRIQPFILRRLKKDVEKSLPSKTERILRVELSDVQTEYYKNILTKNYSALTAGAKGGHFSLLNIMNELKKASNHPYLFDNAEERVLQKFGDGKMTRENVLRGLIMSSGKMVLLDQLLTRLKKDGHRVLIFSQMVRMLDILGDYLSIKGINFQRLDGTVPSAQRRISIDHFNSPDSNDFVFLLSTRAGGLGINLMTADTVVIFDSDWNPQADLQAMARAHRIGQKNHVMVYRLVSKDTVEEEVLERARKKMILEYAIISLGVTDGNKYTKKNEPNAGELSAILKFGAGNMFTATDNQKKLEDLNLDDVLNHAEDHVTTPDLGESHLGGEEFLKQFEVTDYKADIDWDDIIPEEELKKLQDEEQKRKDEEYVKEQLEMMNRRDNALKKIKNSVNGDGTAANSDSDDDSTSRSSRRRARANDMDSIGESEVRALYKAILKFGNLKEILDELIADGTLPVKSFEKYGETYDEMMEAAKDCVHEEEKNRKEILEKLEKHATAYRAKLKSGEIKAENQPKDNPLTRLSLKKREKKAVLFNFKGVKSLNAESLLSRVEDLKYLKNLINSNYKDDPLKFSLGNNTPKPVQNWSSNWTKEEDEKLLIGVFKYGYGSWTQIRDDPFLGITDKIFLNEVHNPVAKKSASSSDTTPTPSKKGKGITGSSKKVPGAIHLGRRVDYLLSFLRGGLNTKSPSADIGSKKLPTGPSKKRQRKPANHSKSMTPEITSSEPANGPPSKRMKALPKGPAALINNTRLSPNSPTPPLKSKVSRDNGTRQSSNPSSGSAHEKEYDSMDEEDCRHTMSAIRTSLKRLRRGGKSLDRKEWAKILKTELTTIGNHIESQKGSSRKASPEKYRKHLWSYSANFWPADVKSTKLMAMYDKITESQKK

Sequence of Protein translocase subunit SecA (Escherichia coli (strain K12)) (P10408 whole entry): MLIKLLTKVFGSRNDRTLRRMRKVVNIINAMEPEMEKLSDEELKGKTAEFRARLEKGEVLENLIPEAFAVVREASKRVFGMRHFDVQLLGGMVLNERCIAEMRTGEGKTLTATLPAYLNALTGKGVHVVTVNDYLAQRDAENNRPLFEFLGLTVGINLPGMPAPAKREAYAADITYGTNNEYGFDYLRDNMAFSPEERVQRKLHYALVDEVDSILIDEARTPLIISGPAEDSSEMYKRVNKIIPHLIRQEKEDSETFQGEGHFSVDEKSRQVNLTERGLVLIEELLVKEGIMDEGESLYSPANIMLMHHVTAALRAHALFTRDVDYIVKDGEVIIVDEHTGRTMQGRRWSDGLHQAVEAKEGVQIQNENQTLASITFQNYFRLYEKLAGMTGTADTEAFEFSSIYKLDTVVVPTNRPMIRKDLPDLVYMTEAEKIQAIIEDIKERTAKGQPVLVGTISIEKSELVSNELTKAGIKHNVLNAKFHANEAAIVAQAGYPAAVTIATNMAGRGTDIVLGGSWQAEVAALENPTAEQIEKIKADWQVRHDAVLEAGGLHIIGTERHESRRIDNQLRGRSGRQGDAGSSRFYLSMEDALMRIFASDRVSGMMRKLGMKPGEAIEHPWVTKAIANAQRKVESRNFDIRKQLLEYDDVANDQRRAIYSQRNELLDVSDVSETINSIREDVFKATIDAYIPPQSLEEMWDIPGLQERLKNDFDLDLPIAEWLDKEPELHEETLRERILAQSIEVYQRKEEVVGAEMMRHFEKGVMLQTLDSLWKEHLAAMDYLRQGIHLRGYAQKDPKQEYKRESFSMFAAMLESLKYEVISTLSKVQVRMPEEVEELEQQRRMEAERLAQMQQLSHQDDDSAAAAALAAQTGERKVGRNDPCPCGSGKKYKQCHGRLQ
Sequence of Sialic acid-binding Ig-like lectin 9 (Homo sapiens) (Q9Y336 whole entry): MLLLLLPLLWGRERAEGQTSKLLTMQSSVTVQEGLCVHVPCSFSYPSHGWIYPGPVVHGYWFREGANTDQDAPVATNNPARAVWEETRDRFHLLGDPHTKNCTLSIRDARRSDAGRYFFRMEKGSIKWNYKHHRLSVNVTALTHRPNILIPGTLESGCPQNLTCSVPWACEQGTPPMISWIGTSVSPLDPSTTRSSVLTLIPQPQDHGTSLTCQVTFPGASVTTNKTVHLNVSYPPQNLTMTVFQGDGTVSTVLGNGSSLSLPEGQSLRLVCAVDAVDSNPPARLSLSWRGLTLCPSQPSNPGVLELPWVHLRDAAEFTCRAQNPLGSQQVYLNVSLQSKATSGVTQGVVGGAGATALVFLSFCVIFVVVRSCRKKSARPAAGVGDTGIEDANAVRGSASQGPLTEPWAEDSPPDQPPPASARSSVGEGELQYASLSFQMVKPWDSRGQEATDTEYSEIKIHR

Compound	Percent Effect [1]	Percent Effect [2]	Percent Effect [3]	Percent Effect [4]	Percent Effect (Trypanosoma cruzi)	Percent Effect [5]	Percent Effect [6]	Percent Effect (Homo sapiens)	Percent Effect [7]	Percent Effect [8]	Percent Effect [9]
CCOc1cc(C(=O)N2CCCC(c3cc(C(N)=O)[nH]n3)C2)ccn1 (stereo not given)	-4.21%	10.5%	5.83%	-2.38%	7.94%	0%	5.5%	-0.364%	3.45%	16.1%	-0.329%
Cc1nc(CN2CCCC(N(C)CCc3ccncc3)C2)no1 (stereo not given)	0.743%	18.9%	-12.8%	-5.86%	-2.51%	6.84%	10.4%	24.3%	0%	13.4%	0.929%
N#Cc1cccc(C(=O)N2CCc3ncc(Cn4cccn4)n3CC2)c1	-2.76%	-5.33%	6.89%	-4.2%	-1.74%	-56.1%	2.22%	-20.1%	-3.12%	-2.5%	-3.63%
Cc1ccc(C(C)N(C)Cc2nc3c(cnn3C)c(=O)[nH]2)cc1 (stereo not given)	0.32%	16.2%	-5.9%	6.25%	1.21%	3.88%	15.8%	21.7%	7.92%	13.4%	-7.48%
c1ccc(C[C@H]2CN(Cc3nccs3)CC[C@H]2OCC2CC2)cc1	-4.65%	2.67%	3.57%	3.38%	-0.591%	-2.56%	4.32%	21.5%	3.19%	11.5%	-3.05%
Cc1cc(CN(C)C2CCCN(c3cccnn3)C2)on1 (stereo not given)	-4.98%	-2.67%	-10.6%	-0.639%	4.19%	1.56%	16.2%	-1.53%	11.5%	13.6%	-1.67%
Cc1noc(C2CCC3(CCN(C(=O)c4c(C)noc4C)CC3)O2)n1 (stereo not given)	-6.54%	2.7%	-4.63%	17.5%	7.53%	-6.2%	0.0858%	5.82%	-4.3%	11.1%	-1.92%
Cc1cc(C)c(CNC(=O)N2CCCC2C(N)=O)c(=O)[nH]1 (stereo not given)	-3.77%	6.33%	7.27%	3.83%	-1.95%	1.5%	23.5%	11.6%	5.21%	12.7%	-14.7%
O=C(Nc1cccnc1)N1CCC(n2ccc(C(F)(F)F)n2)CC1	-7.93%	8.22%	-4.95%	13%	3.72%	-0.909%	10.5%	2.75%	1.07%	10%	-5.84%
NS(=O)(=O)c1ccc(NC(=O)CSc2ccc3c(c2)CCC3)cc1	-2.43%	-2.7%	2.08%	-4.31%	-4.69%	-21.2%	13.1%	6.93%	1.98%	-13.4%	17.3%
Cc1cc(C)cc(OCCC(=O)N2CCOCC2c2ncon2)c1 (stereo not given)	-7.26%	2.7%	-4.41%	6.93%	-5.11%	-1.29%	-1.62%	4.3%	2.97%	11%	0.318%
COCc1cc(NCCc2ccc(F)cc2)n2nccc2n1	-5.32%	0%	14.1%	-6.47%	-0.196%	-2.27%	-0.887%	-6.7%	1.07%	5%	-5.83%
CN(C(=O)c1cccc(C(=O)NCC(F)(F)F)c1)c1ccccc1	-6.02%	-2.6%	-0.584%	2.53%	-5.8%	-6.9%	9.82%	7.29%	-1.07%	-8.64%	0.0055%
COCCC(=O)N1CCC2(CN(Cc3ccc(OC)c(F)c3)C2)C1	1.99%	13.7%	-3.76%	8.62%	5.16%	0.399%	6.42%	-17.9%	6.25%	18.5%	-0.472%
Cc1noc(C)c1CN(C)CC1CCCN1c1cccnn1 (stereo not given)	-3.03%	13%	1.18%	-2.33%	0.0979%	0.21%	11.7%	11.2%	6.67%	18.8%	-25.9%
O=C(NCc1ccccn1)[C@@H]1COC[C@H]2CN(C3CCOCC3)C[C@H]21	4.15%	8.11%	9.79%	-14%	-7.33%	4.78%	12.7%	11.2%	5.41%	10.3%	-2.43%
COc1cccc(NC(=O)N(CCO)Cc2ccsc2)c1	-3.38%	-6.94%	1.15%	-5.41%	-4.96%	-4.42%	12.3%	11.8%	3.16%	5.13%	-4.52%
Cc1noc(C)c1C1CCCN1C(=O)CN1CC2(CCNCC2)OC1=O (stereo not given)	-6.39%	0%	4.75%	9.41%	-1.35%	-3.81%	6.9%	-4.21%	3.7%	0%	-4.34%
CN(C)C(=O)c1ccc2c(c1)N(C)C(CC(=O)NCCC(C)(C)C)CO2 (stereo not given)	-3.89%	9.72%	3.96%	13.4%	5.73%	22.1%	14.4%	2.35%	3.16%	10.3%	-5.3%
COc1ccc(C)cc1NC(=O)Nc1cnc(N2CCN(C)CC2)nc1	-1.71%	7.79%	2.48%	-0.124%	5.42%	-12.3%	8.18%	36.4%	6.35%	11.5%	-11.3%

Reference: ChEMBL document CHEMBL3988442, “University of Dundee, Small-Polar-MMV Screening Library” (2021)
